Bioassay records: PubChem BioAssay, Sanford-Burnham Center for Chemical Genomics
Shown are actives, neighbours in structure and some others; about 2.9% of the full set was active somewhere.
TAG inh: triacylglycerol accumulation inhibition | inhibition, % at 12.5 µM | AID 651582 | 0.66% of 230,000 active | H9c2 cells, Nile Red lipid (TAG) fluorescence; cells loaded with 200 µM oleic acid;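 active = pattern-corrected inhibition of lipid staining of at least 50% with the nuclear-stain viability signal not falling by more than 50%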
PfGluPho inh: PfG6PD (Plasmodium falciparum) enzyme inhibition. PfGluPho enzyme, NADPH resazurin-diaphorase fluorescence. inhibition, % at 20 µM. 0.78% of 350,000 active;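 active = inhibition reaching at least a set limit at 20 µM in the primary screen, cut at about 59% in these data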
H9c2 protect: myocardial damage modulation in H9c2 cells. H9c2 cardiomyocytes, H2O2 injury protection, ATPLite, 2 h. protection from H2O2 cell death, % at 20 µM. 0.63% of 360,000 active. AID 588492;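 active = compounds giving at least 50% protection of heart cells from peroxide-induced death in the single-dose screen, raw or plate-pattern-corrected value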
APOBEC3G inh: inhibitors of human APOBEC3G DNA deaminase; Q9HC16; recombinant A3G, ssDNA deamination FAM/TAMRA fluorescence; inhibition, % at 20 µM; 0.28% of 330,000 active;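 active = inhibition of at least 40% at 20 µM, with no more than 30% in the related APOBEC3A deaminase screen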
Target sequence (Q9HC16 whole entry, looked up): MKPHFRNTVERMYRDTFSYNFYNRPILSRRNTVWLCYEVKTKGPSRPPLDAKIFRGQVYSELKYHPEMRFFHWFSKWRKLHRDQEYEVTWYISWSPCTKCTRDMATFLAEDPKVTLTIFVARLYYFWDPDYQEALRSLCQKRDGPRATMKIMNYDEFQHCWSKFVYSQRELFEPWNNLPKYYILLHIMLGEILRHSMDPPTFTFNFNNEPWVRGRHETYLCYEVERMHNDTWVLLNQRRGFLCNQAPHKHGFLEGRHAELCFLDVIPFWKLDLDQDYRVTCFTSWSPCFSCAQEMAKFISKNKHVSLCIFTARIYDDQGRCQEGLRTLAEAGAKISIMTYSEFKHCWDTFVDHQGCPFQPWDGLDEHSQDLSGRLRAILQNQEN
NadD inh: inhibitors of Staphylococcus aureus NadD. 0.78% of 360,000 active. inhibition, % at 20 µM. purified NadD enzyme, colorimetric absorbance read-out. AID 602399; in the data active = inhibition above about 26%
APOBEC3A inh: inhibitors of human APOBEC3A DNA deaminase; inhibition, % at 20 µM; recombinant A3A, FAM/TAMRA ssDNA deamination fluorescence; P31941; AID 493011; 0.41% of 330,000 active;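 active = at least 40% inhibition at 20 µM here, with at most 30% in a related deaminase screen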
Target sequence (P31941 whole entry, looked up): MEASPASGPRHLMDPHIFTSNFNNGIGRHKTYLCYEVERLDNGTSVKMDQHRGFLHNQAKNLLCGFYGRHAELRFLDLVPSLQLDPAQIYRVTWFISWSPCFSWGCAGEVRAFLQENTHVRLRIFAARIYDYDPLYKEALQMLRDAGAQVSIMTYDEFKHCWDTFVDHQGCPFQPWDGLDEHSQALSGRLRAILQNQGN
PfG6PD confirm: confirmation of Plasmodium falciparum G6PD inhibitors; shares compounds with PfGluPho inh; recombinant PfGluPho, NADPH-diaphorase-resazurin fluorescence; inhibition, % at 20 µM; 34% of 2,400 active;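 active = inhibition of at least 50% at 20 µM in any single replicate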
Diaphorase 10uM: inhibits diaphorase or oxidizes, flagging false PfG6PD hits; shares compounds with PfGluPho inh; diaphorase-coupled resazurin reduction, fluorescence, NADPH 10 uM; inhibition, % at 20 µM; 39% of 820 active; AID 504862;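 active = average inhibition reaching 50% or more with the compound at 20 µM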;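 note: resorufin red fluorescence formed as diaphorase reduces resazurin using NADPH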
Diaphorase 30uM: inhibits diaphorase or oxidizes, flagging false PfG6PD hits; shares compounds with PfGluPho inh; Diaphorase/resazurin coupled assay, resorufin fluorescence, 30 uM NADPH; inhibition, % at 20 µM; 29% of 820 active;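 active = inhibition averaging 50% or more, tested at 20 µM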
Hits are given with their value.

How did CC(C)c1ccc(NC(=O)c2ccc(Br)o2)cc1 do in these assays?
TAG inh: inactive; PfGluPho inh: 81; H9c2 protect: inactive; APOBEC3G inh: inactive; NadD inh: inactive; APOBEC3A inh: inactive; PfG6PD confirm: inactive

Results for COc1cc(NC(=O)COc2ccc(Cl)cc2)ccc1NC(=O)C(C)C ?
TAG inh: inactive; PfGluPho inh: inactive; H9c2 protect: inactive; APOBEC3G inh: inactive; NadD inh: inactive; APOBEC3A inh: inactive

What do the screens show for `Cc1ccc(S(=O)(=O)N2CCOCC2)cc1NC(=O)CN1CCN(c2ccc(O)cc2)CC1`?
PfGluPho inh: 65; H9c2 protect: inactive; APOBEC3G inh: inactive; NadD inh: inactive; APOBEC3A inh: inactive; PfG6PD confirm: inactive

How did CC(=O)Nc1ccc(C(=O)Nc2nc(-c3cccnc3)cs2)cc1 do in these assays?
TAG inh: inactive; PfGluPho inh: 60; H9c2 protect: inactive; APOBEC3G inh: inactive; NadD inh: inactive; APOBEC3A inh: inactive; PfG6PD confirm: inactive

What do the screens show for `OCC[C@H]1C[C@@H](O)[C@H](O)[C@@]2(CCCO2)O1`?
TAG inh: inactive; PfGluPho inh: inactive; H9c2 protect: inactive; APOBEC3G inh: inactive; NadD inh: inactive; APOBEC3A inh: inactive

How did Cc1nc2ccccn2c1C(=O)/C=C/c1ccc(F)cc1 do in these assays?
TAG inh: inactive; PfGluPho inh: inactive; H9c2 protect: inactive; APOBEC3G inh: inactive; NadD inh: inactive; APOBEC3A inh: inactive

How did Cc1ccc(C(=O)c2coc3ccc(O)c(Cl)c23)cc1 do in these assays?
TAG inh: inactive; PfGluPho inh: 63; H9c2 protect: inactive; APOBEC3G inh: inactive; NadD inh: inactive; APOBEC3A inh: inactive; PfG6PD confirm: inactive

How did Cc1nc2ccccn2c1-c1ccnn1S(=O)(=O)c1ccc(F)cc1 do in these assays?
TAG inh: inactive; PfGluPho inh: 76.9; H9c2 protect: inactive; APOBEC3G inh: inactive; NadD inh: inactive; APOBEC3A inh: inactive; PfG6PD confirm: 55.6; Diaphorase 10uM: inactive; Diaphorase 30uM: 59.0

How did Cc1ccc(NC(=O)C2Cc3ccccc3CN2C(=O)c2ccccc2)cc1Cl (stereo unspecified) do in these assays?
PfGluPho inh: 94.4; H9c2 protect: inactive; APOBEC3G inh: inactive; NadD inh: inactive; APOBEC3A inh: inactive; PfG6PD confirm: inactive

Results for O=C(COC(=O)c1c2c(nc3ccccc13)/C(=C\c1cccs1)CCC2)Nc1ccccc1 ?
PfGluPho inh: inactive; H9c2 protect: inactive; APOBEC3G inh: inactive; NadD inh: inactive; APOBEC3A inh: inactive

How did Cc1ccc(-c2cccc(C3CC=CC4C3C(=O)N(Cc3ccccc3)C4c3ccc(C(F)(F)F)cc3)c2)cc1 (stereo unspecified) do in these assays?
TAG inh: inactive; PfGluPho inh: inactive; H9c2 protect: inactive; APOBEC3G inh: inactive; NadD inh: inactive; APOBEC3A inh: inactive

How did Nc1c(C(=O)Nc2ccc(F)cc2)sc(=S)n1-c1ccccc1F do in these assays?
TAG inh: inactive; PfGluPho inh: 99; H9c2 protect: inactive; APOBEC3G inh: inactive; NadD inh: inactive; APOBEC3A inh: inactive; PfG6PD confirm: 56; Diaphorase 10uM: inactive; Diaphorase 30uM: inactive

How did Cc1ccc2cc(C#N)c(N3CCCN(C(=O)C4CCCO4)CC3)nc2c1C (stereo unspecified) do in these assays?
PfGluPho inh: inactive; H9c2 protect: inactive; APOBEC3G inh: inactive; NadD inh: inactive; APOBEC3A inh: inactive

What do the screens show for `CCn1c(=O)n(CC)c2cc(N3CCCC3)c(NC(=O)c3ccc(F)cc3)cc21`?
PfGluPho inh: 78; H9c2 protect: inactive; APOBEC3G inh: inactive; NadD inh: inactive; APOBEC3A inh: inactive; PfG6PD confirm: inactive

What do the screens show for `COc1cccc(-c2nn(C)c3sc(C(=O)Nc4ccc5c(c4)OCCO5)cc23)c1`?
TAG inh: inactive; PfGluPho inh: inactive; H9c2 protect: inactive; APOBEC3G inh: inactive; NadD inh: inactive; APOBEC3A inh: inactive

Results for Cc1ccccc1-c1ccc(C(=O)Nc2cccc(F)c2)o1 ?
TAG inh: inactive; PfGluPho inh: 68.5; H9c2 protect: inactive; APOBEC3G inh: inactive; NadD inh: inactive; APOBEC3A inh: inactive; PfG6PD confirm: inactive

What do the screens show for `O=C1c2ccccc2-c2onc3ccc(NCc4ccco4)c1c23`?
TAG inh: inactive; PfGluPho inh: 74; H9c2 protect: inactive; APOBEC3G inh: inactive; NadD inh: inactive; APOBEC3A inh: inactive; PfG6PD confirm: inactive

Results for C=C(C)COc1ccc(-c2ncnc(C(F)(F)F)c2-c2ccc(OC)cc2)c(O)c1 ?
PfGluPho inh: 70.5; H9c2 protect: inactive; APOBEC3G inh: inactive; NadD inh: inactive; APOBEC3A inh: inactive; PfG6PD confirm: inactive

How did Nc1c(O)cccc1C(=O)O do in these assays?
TAG inh: inactive; PfGluPho inh: 107.6; H9c2 protect: inactive; APOBEC3G inh: inactive; NadD inh: inactive; APOBEC3A inh: inactive; PfG6PD confirm: 80.4; Diaphorase 10uM: inactive; Diaphorase 30uM: inactive

How did N#Cc1ccc2c(c1)nnn2-c1ccccc1 do in these assays?
TAG inh: inactive; PfGluPho inh: inactive; H9c2 protect: inactive; APOBEC3G inh: inactive; NadD inh: inactive; APOBEC3A inh: inactive

What do the screens show for `N#CC(c1nc2ccccc2nc1N1CCCC1)S(=O)(=O)c1ccccc1` (stereo unspecified)?
PfGluPho inh: inactive; H9c2 protect: inactive; APOBEC3G inh: inactive; NadD inh: inactive; APOBEC3A inh: inactive

How did COc1cc(CNc2ccc(N3CCCC3)cc2)cc(Cl)c1OC do in these assays?
TAG inh: 54; PfGluPho inh: 75; H9c2 protect: inactive; APOBEC3G inh: inactive; NadD inh: inactive; APOBEC3A inh: inactive; PfG6PD confirm: 76; Diaphorase 10uM: inactive; Diaphorase 30uM: inactive

Results for O=C(Cn1c(=O)cnc2ccccc21)Nc1cccc(S(=O)(=O)N2CCOCC2)c1 ?
TAG inh: inactive; PfGluPho inh: inactive; H9c2 protect: inactive; APOBEC3G inh: inactive; NadD inh: inactive; APOBEC3A inh: inactive

How did CCc1ccccc1NC(=O)CN1CCN(CC(=O)Nc2cc(C)ccc2OC)CC1 do in these assays?
PfGluPho inh: inactive; H9c2 protect: inactive; APOBEC3G inh: inactive; NadD inh: inactive; APOBEC3A inh: inactive

What do the screens show for `Cc1ccc(C(=O)NNS(=O)(=O)c2ccccc2[N+](=O)[O-])cc1`?
TAG inh: inactive; PfGluPho inh: inactive; H9c2 protect: inactive; APOBEC3G inh: inactive; NadD inh: inactive; APOBEC3A inh: inactive

Results for COc1ccc(C=CC(=O)c2ccc(OC)c(OC)c2O)cc1OC ?
TAG inh: inactive; PfGluPho inh: inactive; H9c2 protect: inactive; NadD inh: inactive

What do the screens show for `O=C1CCc2cc(S(=O)(=O)Nc3ccccc3Cl)ccc2N1`?
TAG inh: inactive; PfGluPho inh: inactive; H9c2 protect: inactive; APOBEC3G inh: inactive; NadD inh: inactive; APOBEC3A inh: inactive
